SMILES strings stand for the structures. About 2,100 (0.53%) of roughly 400,000 compounds were called active. Inconclusive results (about 14%) are left out. How the calls were made is not given here. What follows is part of a selection rich in actives, with near analogues and random picks from the rest.

66 molecules from ChEMBL document CHEMBL1201862, “PubChem BioAssay data set” (2004) can be followed below.

In this test the target is Ataxin-2 (Homo sapiens) (UniProt Q99700). In words: qHTS for Inhibitors of ATXN expression. The test is classed as functional. A general note: Quantitative high-throughput screening tests each substance at several concentrations.
Sequence of Ataxin-2 (Homo sapiens) (Q99700 whole entry): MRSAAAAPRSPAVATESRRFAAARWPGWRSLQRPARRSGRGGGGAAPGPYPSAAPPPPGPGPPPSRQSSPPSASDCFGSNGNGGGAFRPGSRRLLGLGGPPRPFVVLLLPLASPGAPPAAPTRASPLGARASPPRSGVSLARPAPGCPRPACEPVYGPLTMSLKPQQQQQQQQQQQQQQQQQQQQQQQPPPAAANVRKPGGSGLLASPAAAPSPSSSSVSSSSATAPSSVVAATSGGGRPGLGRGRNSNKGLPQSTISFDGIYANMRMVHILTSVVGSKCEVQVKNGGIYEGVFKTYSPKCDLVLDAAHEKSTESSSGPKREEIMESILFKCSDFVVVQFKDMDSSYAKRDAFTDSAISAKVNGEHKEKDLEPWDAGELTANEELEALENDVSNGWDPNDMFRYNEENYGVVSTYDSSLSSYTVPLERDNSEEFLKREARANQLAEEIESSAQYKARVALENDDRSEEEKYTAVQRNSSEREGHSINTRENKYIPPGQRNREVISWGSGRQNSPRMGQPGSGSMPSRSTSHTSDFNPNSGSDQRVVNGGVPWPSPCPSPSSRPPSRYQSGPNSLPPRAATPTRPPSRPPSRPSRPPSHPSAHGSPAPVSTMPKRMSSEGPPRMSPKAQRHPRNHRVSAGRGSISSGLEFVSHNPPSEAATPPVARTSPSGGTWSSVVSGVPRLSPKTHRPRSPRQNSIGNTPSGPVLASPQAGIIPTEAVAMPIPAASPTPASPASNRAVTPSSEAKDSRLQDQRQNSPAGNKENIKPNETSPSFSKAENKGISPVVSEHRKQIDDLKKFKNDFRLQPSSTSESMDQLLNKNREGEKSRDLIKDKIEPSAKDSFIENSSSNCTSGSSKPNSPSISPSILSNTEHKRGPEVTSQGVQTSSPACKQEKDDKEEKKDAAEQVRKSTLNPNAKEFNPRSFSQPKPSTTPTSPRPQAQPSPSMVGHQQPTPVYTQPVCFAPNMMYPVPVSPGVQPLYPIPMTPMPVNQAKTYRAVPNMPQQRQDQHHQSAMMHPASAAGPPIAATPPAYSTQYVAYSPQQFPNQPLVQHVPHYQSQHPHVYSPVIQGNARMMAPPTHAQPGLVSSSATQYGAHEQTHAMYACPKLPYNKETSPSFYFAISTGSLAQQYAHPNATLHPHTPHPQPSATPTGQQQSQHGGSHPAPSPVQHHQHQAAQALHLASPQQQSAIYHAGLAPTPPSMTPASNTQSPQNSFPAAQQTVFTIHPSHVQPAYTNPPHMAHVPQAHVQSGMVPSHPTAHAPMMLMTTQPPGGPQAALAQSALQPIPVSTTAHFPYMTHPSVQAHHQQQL
As for `Cc1nn(-c2ccccc2)c(C)c1C(=O)OCC(=O)Nc1ccccc1Cl`, the Potency entry was “inactive”. In the case of `CCSc1nnc2nc3c(c(O)n12)C1(CCCC1)Cc1ccccc1-3` it was “inactive”. `C[C@@H]1CN([C@@H](C)CO)S(=O)(=O)c2ccc(C#Cc3cccc(F)c3)cc2O[C@H]1CN(C)S(=O)(=O)c1cn(C)cn1`: the Potency was 39.8 µM (active).

`CN1/C(=C\C(=O)c2cccnc2)C(C)(C)c2ccccc21`: the Potency result is “inactive”. Take `CN(C)c1c2ccccc2nc2c(F)c(F)c(F)c(F)c12`: the Potency entry is “inactive”. In the case of `Cc1ccc(OCCCCCCN2CCNCC2)cc1` it was “inactive”; in that of `Cn1ncc(C#N)c1/N=C/N(Cc1ccccc1)Cc1ccccc1`, “inactive”; in that of `Cc1ccc(C2=CC(c3ccc(C)cc3)n3ncnc3N2)cc1` (stereo unspecified), “inactive”. In the case of `COC(=O)CC1C(=O)NCCN1C(=O)CSc1nc2ccccc2c(=O)n1CC(C)C` (stereo unspecified) it was “inactive”; in that of `Cn1ncc(Oc2ccc([N+](=O)[O-])cc2)c(Cl)c1=O`, “inactive”; in that of `c1ccc2c3c(c(CN4CCCC4)cc2c1)COC3`, “inactive”.

Consider `COc1ccc(C(=O)COc2ccccc2C#N)cc1`, for which the Potency entry is “inactive”. Regarding `CSc1nsc(SCC(=O)NCc2ccc(C)cc2)n1`, the Potency result was “inactive”. Take `CCN1/C(=C/c2ccc3cc(C)ccc3[n+]2C)Sc2ccc3sccc3c21`: the Potency was 17.8 µM (active).

Take `COc1ccc([N+](=O)[O-])c(S(=O)(=O)c2ccccc2)n1`: the Potency is 7.52 µM (active). In the case of `CCOCCCn1c(=N)c(C(=O)NCc2cccnc2)cc2c(=O)n3cc(C)ccc3nc21` it was “inactive”. In the case of `O=C(Nc1nc2n(n1)C(c1ccc(Cl)cc1)C=C(c1ccccc1)N2)c1ccco1` (stereo unspecified) it was “inactive”.

As to `C#CCOCCOCCOCCNc1nc(N2CCN(C(=O)CCCCCCCCCCNC(=O)[C@@H](CCC(=O)O)n3cc(CCCCCN)nn3)CC2)nc(N2CCN(C(=O)CCCCCCCCCCNC(=O)[C@H](CCCCN)n3cc(C[C@@H](C)CC)nn3)CC2)n1`, the Potency is 31.6 µM (active).

Take `COc1cccc(CN(C)C(=O)c2cc(S(=O)(=O)N3CCCC3)ccc2C)c1OC`: the Potency entry was “inactive”. In the case of `O=S(=O)(Nc1ccc(C(O)(C(F)(F)F)C(F)(F)F)cc1)c1ccc(Cl)c2nonc12` it was 22.4 µM (active); in that of `O=C1NCCNC1(c1c[nH]c2ccccc12)C(F)(F)F` (stereo unspecified), “inactive”. In the case of `COc1ccc(-c2csc(-c3cc4ccccc4oc3=N)n2)cc1` it was “inactive”; in that of `O=C(NCc1ccccc1)c1cc2ccc(O)cc2oc1=O`, “inactive”. `O=C(NC(c1ccccc1)c1ccsc1)C1CCN(CCOc2ccc(Cl)cc2Cl)CC1` (stereo unspecified): the Potency is 39.8 µM (active).

`Cc1cccc(NC(=S)N/N=C/c2ccc([N+](=O)[O-])s2)c1`: the Potency was 31.6 µM (active). As for `Brc1ccccc1OCCCN1CCCC1`, the Potency result was “inactive”. In the case of `COc1ccc(OC)c(Nc2nc(-c3ccccc3O)nc3ccccc23)c1` it was “inactive”; in that of `O=C(NCc1ccc2c(c1)OCO2)c1ccc(Cl)s1`, “inactive”; in that of `CCOC(=O)c1c(NC(=O)c2nn(C)cc2[N+](=O)[O-])sc(C)c1C`, “inactive”. In the case of `C=COC(=O)c1sc2nc(C)cc(C)c2c1N` it was “inactive”. In the case of `Cc1cccn2c(=O)c3cc(C(=O)NCc4ccccc4)c(=N)n(CCCN4CCOCC4)c3nc12` it was “inactive”; in that of `CN(C)CCNC(=O)c1cccc(-c2cnc3c(NC=O)cc(-c4cc(F)c(F)c(F)c4)cn23)c1`, 25.1 µM (active); in that of `COc1ccc(/C=N/NC(=O)c2cc[nH]n2)cc1Cn1nc(C)c([N+](=O)[O-])c1C`, “inactive”. Regarding `Cc1ccccc1/C=N/Nc1ccnc2cc(Cl)ccc12`, the Potency is 28.2 µM (active). In the case of `CCOC(=O)c1c(N)n(C2CC(C)(C)NC(C)(C)C2)c2nc3ccccc3nc12` it was “inactive”. In the case of `COCCNc1nc2c(-c3cccc(C(F)(F)F)c3)nnn2c2ccccc12`, the Potency result was “inactive”. Take `CCOc1ccccc1NC(=O)c1c(NC(=O)Cc2ccc(OC)cc2)sc2c1CCC2`: the Potency was 25.1 µM (active). Take `COC(=O)Cc1cc(=O)oc2c(C)c(O)ccc12`: the Potency result was “inactive”. In the case of `CCC(C)c1ccc(S(=O)(=O)N2CCN(C(C)CC(=O)O)CC2)cc1` (stereo unspecified) it was “inactive”. As to `Cc1ccc(Sc2nc(C)c([N+](=O)[O-])c(C)c2C#N)cc1`, the Potency entry is “inactive”. In the case of `COc1cc(OC)c2c(OC)cccc2n1`, the Potency result is “inactive”. In the case of `Cc1cccc(C2=NN(c3ccc(Br)cc3)[C@@H](C(=O)N3CCOC3=O)[C@@H]2c2ccc(Cl)cc2)c1` it was “inactive”; in that of `CCN(CC)CCOc1ccc2c(c1)C(=NNC(=O)c1ccccn1)c1cc(OCCN(CC)CC)ccc1-2`, 39.8 µM (active). In the case of `Cc1cccc(-n2nnc(C(=O)N3CCc4ccccc4C3)c2N)c1` it was “inactive”. Regarding `Cc1cccc(NC(=O)c2nc[nH]c2C(=O)N[C@@H](C)c2ccccc2)c1`, the Potency was 28.2 µM (active). In the case of `CC(=O)N1CCC(c2c[nH]c3ccccc23)CC1` it was “inactive”. As for `O=C1c2oc3ccc(Cl)cc3c(=O)c2C(c2ccccn2)N1CCCN1CCOCC1` (stereo unspecified), the Potency entry was “inactive”. In the case of `C=C(C)COc1ccc(-c2[nH]nc(C)c2-c2ccc(Br)cc2)c(O)c1` it was 25.1 µM (active). In the case of `COc1ccc(-c2n[nH]c(S)n2)cc1OC` it was “inactive”; in that of `COc1ccc2[nH]cc(/C=C/C(=O)c3ccccc3)c2c1`, “inactive”; in that of `CCCCCC(=O)N1C[C@@H](n2cc(COC(=O)c3ccccc3)nn2)[C@H](O)C[C@@H]1c1ccc(Cl)cc1`, 31.6 µM (active).

`CCOc1ccccc1NC(=O)C1CCC(CNc2c(N3CCCCC3)c(=O)c2=O)CC1` (stereo unspecified): the Potency result is “inactive”. In the case of `O=C(c1cc(Br)ccc1O)N1CCN(S(=O)(=O)Cc2ccccc2)CC1` it was “inactive”. In the case of `COc1cccc(CN2CCNC(=O)C2CC(=O)NC2CCOCC2)c1OC` (stereo unspecified) it was “inactive”; in that of `N#CC1=C(N)OC2=C(CC/C2=C\c2ccccc2)C1c1ccccc1` (stereo unspecified), “inactive”; in that of `Cc1cc(C)c(C(=O)COC(=O)C2CCN(c3ccc(C(F)(F)F)cn3)CC2)c(C)c1`, “inactive”. For `O=C(NCc1nnc2c3ccccc3c(-c3ccccc3)nn12)c1ccc(Cl)cc1`, the Potency entry was “inactive”.

Consider `COC(=O)CCC(=O)N1CCCC(N2CCN(c3cccc(C(F)(F)F)c3)CC2)C1` (stereo unspecified), for which the Potency result was “inactive”. As to `CC12CCC(C1)C(C)(C)C2NS(=O)(=O)c1ccc(F)cc1` (stereo unspecified), the Potency entry is “inactive”. For the molecule `CC1(C)CC(N/C=C2/C(=O)N(Cc3ccc4c(c3)OCO4)C(=O)c3ccccc32)CC(C)(C)N1`, the Potency was 21.2 µM (active). For `Cc1cccc2c(C(=O)O)c3cccc(C)c3nc12`, the Potency entry is “inactive”. In the case of `Brc1cc(-c2ccccc2)nc(-c2ccccc2)n1` it was 39.8 µM (active).

Take `CN1C(=O)c2cccc3c(N(C)C)ccc(c23)C1=O`: the Potency entry is “inactive”. In the case of `O=C(NCc1ccco1)c1cccc2c1C(=O)c1ccc(N3CCC(Cc4ccccc4)CC3)cc1S2(=O)=O` it was “inactive”.

Consider `Nc1nc(Sc2ccc([N+](=O)[O-])c3nonc23)c2nc[nH]c2n1`, for which the Potency was 22.4 µM (active). In the case of `CC(=O)c1ccc(OCc2cc(C(=O)N3CCC(c4ccncc4)CC3)no2)cc1` it was “inactive”.
